Source: PubChem BioAssay
Only some compounds are listed: those with a hit (about 3.6% of all), similar ones and a draw of the others.
PLK1 PBD block = PLK1 (human) polo-box domain binding inhibition; P53350; Plk1 PBD binding of FITC phosphopeptide, fluorescence polarization; Potency, µM, inactives show max response, negative = inhibition, actives largely listed as inhibitors; hit rate 2.8% among 360,000; note: potency is the fitted concentration of half-maximal effect; series mostly up to about 57 µM; % is set by controls: 0 for no effect and ±100 for the full control effect; nearly all actives have a fitted effect of over 65% in size
PI5P4Ka inh = inhibitors of human PI5P4K alpha. PI5P4Kalpha enzyme, ADP-Glo luminescence, 60 min; stronger effect = lower value. max response, %. hit rate 1.2% among 330,000. P48426. AID 652105; active = max response of -50% or lower; inconclusive = between -30% and -50%; inactive = -30% or higher; note: value at the top dose of about 77 µM; % is set by controls: 0 for no effect and ±100 for the full control effect
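Reactions run in 0.038 M HEPES pH 7.4, 0.28 mM EGTA, 0.1% CHAPS and 5% DMSO, with PI5P4Kalpha, substrate, compound and 5 microM ATP final, one hour at room temperature. Readout is ADP-Glo luminescence.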
Rango dissoc inh = inhibition of RanGTP-driven Rango-importin beta dissociation | O95149+P62826 | Biochemical FRET Rango-importin beta, RanGTP-induced dissociation | Potency, µM (titrated, usually from 46.1 µM), for inactives: at the top dose activity change, negative = inhibition | hit rate 0.071% among 340,000 | AID 540253; calls by dose curve; note: potency is the fitted concentration of half-maximal effect; % of control where 0% means no effect; nearly all actives have a fitted effect of over 45% in size
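FRET read at 45 min, room temperature: inhibitors block the CFP/YFP signal rise when RanGTP (0.6 uM Ran, 2 mM GTP, 0.2 uM RCC1) frees Rango (0.1 uM) from importin beta (0.25 uM). Pre-read after 5 min compound exposure flags interference.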
GCN5L2 inh = inhibitors of human GCN5L2 histone acetyltransferase | Potency, µM (highest dose often 58.9 µM), for the others: at the highest dose activity change, negative = inhibition, hits mostly inhibitors | hit rate 0.21% among 390,000 | GCN5L2 HAT assay, ThioGlo1 CoA-SH fluorescence | Q92830 | AID 504327; note: potency is the fitted concentration of half-maximal effect; % is set by controls: 0 for no effect and ±100 for the full control effect
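GCN5L2 (20 nM) in 50mM HEPES pH 7.5, 0.1mM EDTA, 0.01% Tween-20 preincubated 15 min with compounds at room temperature. Reaction started with H3(1-25) 75uM, acetyl-CoA 70uM, ThioGlo1 50uM; CoA-thiol fluorescence (Ex340/Em540) read at 0 and 20 min.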
VDR inhibitor = vitamin D3 receptor (human) inhibition; P11473; VDR-SRC2-3 peptide fluorescence polarization, 2 h; Potency, µM, for the others: max response, negative = inhibition, usual class: inhibitors; hit rate 0.93% among 400,000; AID 504847; note: potency is the fitted concentration of half-maximal effect; % is set by controls: 0 for no effect and ±100 for the full control effect
Target sequence (P11473 whole entry, looked up): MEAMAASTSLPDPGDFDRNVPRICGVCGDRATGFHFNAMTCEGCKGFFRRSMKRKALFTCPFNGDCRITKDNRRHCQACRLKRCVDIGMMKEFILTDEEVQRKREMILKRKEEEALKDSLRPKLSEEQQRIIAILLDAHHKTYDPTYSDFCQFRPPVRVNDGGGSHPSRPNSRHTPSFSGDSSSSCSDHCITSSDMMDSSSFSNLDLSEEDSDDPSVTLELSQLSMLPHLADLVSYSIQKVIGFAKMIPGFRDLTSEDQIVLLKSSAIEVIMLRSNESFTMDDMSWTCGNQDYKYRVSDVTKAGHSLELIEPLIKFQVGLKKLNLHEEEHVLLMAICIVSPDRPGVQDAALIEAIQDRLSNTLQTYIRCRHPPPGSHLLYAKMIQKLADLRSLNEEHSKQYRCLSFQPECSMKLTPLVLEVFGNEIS
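FP read-out; VDR + SRC2-3 coactivator peptide; 23 nl compound by pintool; 2 h RT incubation; reagents held at 4 deg C, protected from light.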
Rango-impB inh = Rango-importin beta binding inhibition; AID 540263; Q14974; Potency, µM (series often up to 92.2 µM), without a hit: at the top dose inhibition of complex formation; hit rate 0.031% among 340,000; Rango CFP/YFP FRET sensor + importin beta, 45 min; calls by dose curve;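 note: potency is the fitted concentration of half-maximal effect; 0% = DMSO wells and 100% = buffer wells lacking importin beta; nearly all actives have a fitted effect of over 15% in size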
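FRET biosensor Rango (snurportin 1 IBB between N-terminal EYFP and C-terminal Cerulean), 50 nM in PBS/1 mM DTT/0.02% Tween-20/0.1% BSA, preincubated 5 min RT with compound; 0.125 microM importin beta added, 45 min RT, CFP/YFP FRET ratio read.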
* = called active by the depositor; ? = inconclusive; . = not tested or not shown; ! = not confirmed by another sample. Unless noted, calls come from the whole dose curve; as a rule, active = well fitted curve in the direction sought with a large enough effect; inconclusive = small, poorly fitted or top-dose-only effect, or another doubt; inactive = no such curve, though single readings can be large; an effect the other way counts as inactive or inconclusive.

SMILES	PLK1 PBD block	PI5P4Ka inh	Rango dissoc inh	GCN5L2 inh	VDR inhibitor	Rango-impB inh
COc1ccc(-c2cc(C(F)(F)F)nc(SCCC(=O)Nc3cccc(O)c3)n2)cc1	.	.	.	-6.9%	-19.5%	.
Nc1nc(NC2CC2)c2ncn([C@H]3C=C[C@@H](CO)C3)c2n1	.	.	.	-14.5%	3.6%	.
CCC(=O)N1CCc2cc(Br)cc(S(=O)(=O)N3CCCC(C(=O)NCc4ccccc4)C3)c21 (stereo not drawn)	.	.	.	-1.2%	1.6%	.
CCc1ccc(NC(=O)Cn2c(=O)n(CC3CCCO3)c(=O)c3cc(OC)c(OC)cc32)cc1 (stereo not drawn)	.	.	.	-5.7%	13.3%	.
CC[C@H](C)N	.	.	.	-16.9%	11.2%	.
CC[C@H]1NC(=O)c2cc(S(N)(=O)=O)c(Cl)cc2N1	.	.	.	?	-1.3%	.
Cn1cccc1/C=C1\SC(=Nc2cccc(O)c2)NC1=O	-3.5%	-55.4*	-28.0%	-3.9%	12.7%	?
COc1ccccc1C(=O)NCCNc1nc2cc(C)cc(C)c2cc1C#N	3.4%	-3.7	11.6µM*	-12.3%	-9.2%	?
COc1ccc(C2Nc3cccc4cccc(c34)N2)cc1	29.9µM*	-6.1	20.8%	-1.5%	-19.0%	-3.8%
COc1cc(-c2noc(-c3ccc(NCc4cccnc4)c([N+](=O)[O-])c3)n2)cc(OC)c1OC	.	.	.	-18.5%	7.4%	.
CCCn1c(SCC(=O)Nc2cc(S(=O)(=O)N3CCOCC3)ccc2OC)n[nH]c1=O	29.9µM*	-12.2	5.9%	-4.3%	12.9%	4.1%
O=C(CCS(=O)(=O)c1ccc2c(c1)NC(=O)CO2)NCCc1ccccc1	18.9µM*	3.3	0.8%	-1.8%	?	8.4%
CCC(C)C(NC(=O)C1CCC(C)CC1)C(=O)Nc1ccc(OC)cc1 (stereo not drawn)	29.9µM*	-12.0	-10.5%	-2.7%	?	-2.2%
C=CCn1cccc(C(=O)Nc2cc(OC)c(OC)c(OC)c2)c1=O	21.2µM*	?	-2.7%	-5.0%	-14.2%	-2.4%
COc1ccccc1C(=O)NNC(=O)c1cccc(C)c1	16.8µM*	-18.5	19.6%	-14.5%	70.8µM*	1.9%
Cc1ccc(C2C=C(c3ccc(Cl)cc3)Nc3nc(NC(=O)c4ccco4)nn32)cc1 (stereo not drawn)	.	.	.	1.3%	-27.9%	.
Oc1c(Br)cc(Br)c(/C=N/n2c(-c3ccccc3)n[nH]c2=S)c1Br	11.9µM*	-86.2*	15.6%	28.2µM*	?	-2.0%
CCOc1ccc(C2CC(c3ccccc3C)n3nc(N)nc3N2)cc1 (stereo not drawn)	21.2µM*	-11.4	-12.6%	-0.7%	?	-0.1%
CCOc1ccc(C(=O)Nc2ccc3nc(SCC(=O)N4CCOCC4)sc3c2)cc1	.	.	.	-13.4%	9.9%	.
COc1cc(C(=O)NC2CC(C)(C)Cc3c2cnn3-c2ccccc2)cc(OC)c1OC (stereo not drawn)	29.9µM*	-4.2	1.7%	-1.3%	?	1.3%
COC(=O)Cn1c(Cc2ccccc2)nc2ccccc21	5.97µM*	-0.2	-6.8%	0.2%	-19.3%	1.6%
O=c1[nH]c2ccccc2c2nc3ccccn3c12	-3.5%	-14.1	9.2%	0.1%	-4.1%	-2.1%
CN(C)c1ccc(C(CNS(=O)(=O)c2ccc(Br)cc2)N2CCOCC2)cc1 (stereo not drawn)	.	.	.	-7.9%	3.1%	.
Cc1nn(CC(=O)NC2CC2)c(=O)c2cc3cc(F)ccc3n12	.	.	.	-5.6%	5.3%	.
CCCC(=O)Nc1sc2c(c1C(=O)OCC)CC(C)(C)OC2	-3.1%	3.1	-7.0%	-0.4%	11.8%	-4.2%
SMILES	PLK1 PBD block	PI5P4Ka inh	Rango dissoc inh	GCN5L2 inh	VDR inhibitor	Rango-impB inh
CCCC1(c2ccccc2)NC(=O)N(CC(=O)NCc2ccc(C)cc2)C1=O (stereo not drawn)	-5.9%	-7.7	10.0%	-11.8%	3.6%	0.1%
S=c1[nH]nc(-c2ccncc2)n1/N=C/c1cn(-c2ccccc2)nc1-c1ccccc1	-8.2%	-57.5*	6.5%	-8.0%	7.2%	-2.5%
CN1CCN(C(=S)c2ccc(N(C)C)cc2)CC1	10µM*	.	-4.6%	-14.0%	?	0.6%
N#CC(=C(O)COC(=O)Cc1c[nH]c2ccccc12)c1nc2ccccc2[nH]1	-4.1%	-54.0*	-7.4%	.	-6.6%	?
COc1cccc(NC(=S)/C(=C(\[O-])c2ccc([N+](=O)[O-])cc2)[n+]2ccccc2)c1	7.52µM*	-29.0	18.9%	-6.5%	?	-1.7%
COc1cccc(NC(=O)Cn2c(=O)n(CCCCC(=O)NCCc3ccccc3)c(=O)c3ccccc32)c1	.	.	.	0.1%	-5.8%	.
Cc1ccc(SCc2c(C#N)c3ccccc3n2C)cc1	5.32µM*	-26.9	-5.4%	-16.4%	-13.2%	-0.2%
O=C(CC(c1ccccc1)(c1ccccc1)c1ccccc1)N[C@@H](Cc1ccccc1)C(=O)O	-3.9%	7.0	-8.8%	1.7%	-15.4%	-3.5%
O=C1NC(=O)/C(=C/c2ccc(O)cc2)S1	-0.5%	?	-2.0%	-5.3%	-14.7%	-1.4%
CCOCc1[nH]c(=S)[nH]c(=O)c1Cc1ccc(OCC(C)C)cc1	23.8µM*	?	15.3%	15.2%	8.1%	-11.8%
Cc1ccc(C(=O)n2nc(C)c(S(=O)(=O)N3CCCCCC3)c2C)cc1	.	.	.	-13.9%	13.0%	.
CCOC(=O)c1cnc(SC2CCc3ccccc3C2=O)nc1N (stereo not drawn)	26.7µM*	1.3	2.8%	-0.7%	9.7%	0.3%
COC(=O)c1ccc(Cc2ccc(C(=O)OC)o2)o1	-0.8%	.	0.0%	2.2%	0.7%	0.1%
CCOC(=O)C(CC)N1CCN(Cc2ccc(F)cc2)C(=O)C1=O (stereo not drawn)	.	.	.	34.0%	11.7%	.
Cc1cc(N2CCOCC2)nc2cc(O)ccc12	2.9%	0.5	16.4µM*	-13.7%	-1.8%	?
CCOC(=O)c1c(-c2ccccc2)csc1NC(=O)CSc1nc(C)cc(C)n1	-2.4%	-0.3	1.8%	-13.8%	10.6%	-4.0%
CC(=O)Nc1ccc(NC(=O)c2oc3ccc4c(c3c2C)C(=O)CC(C)(C)O4)cc1	.	.	.	-2.3%	4.8%	.
O=C1CCCC2=C1C(c1ccco1)Nc1ccc3ccccc3c12 (stereo not drawn)	23.8µM*	-64.4*	-1.8%	?	6.9%	-6.0%
CC(C)C[C@H](NC(=O)[C@H](CCCCN)NC(=O)[C@H](CCCNC(=N)N)NC(=O)[C@H](C)NC(=O)[C@H](CO)NC(=O)[C@H](CCCCN)NC(=O)[C@H](CCCNC(=N)N)NC(=O)[C@H](C)NC(=O)CNC(=O)[C@@H](NC(=O)[C@H](Cc1ccccc1)NC(=O)CNC(=O)CNC(=O)[C@@H](N)Cc1ccccc1)[C@@H](C)O)C(=O)N[C@@H](C)C(=O)N[C@@H](CC(N)=O)C(=O)N[C@@H](CCC(N)=O)C(=O)O	.	.	.	0.0%	5.3%	.
CCOc1cc(/C=C\c2nc(O)c([N+](=O)[O-])c(=O)[nH]2)ccc1OC(C)CC (stereo not drawn)	-19.9%	?	12.1%	-0.1%	?	-2.1%
CN1N/C(=C\c2ccccc2)N=C2C(=O)N(C)C(=O)N=C21	.	.	.	.	50.1µM*	.
O=S(=O)(Nc1nc2ccccc2nc1Nc1ccc(N2CCOCC2)cc1)c1cc(Cl)ccc1Cl	11.9µM*	-2.5	-13.2%	-4.9%	-23.1%	?
CCOc1ccc(CSC(=N)N)cc1Cl	-10.0%	1.3	1.8%	-4.2%	-13.5%	0.3%
CC(C)CCNC(=O)c1cccc(C(=O)NCCC(C)C)c1	23.8µM*	-9.2	6.6%	-1.4%	-14.5%	0.9%
